Several values for one entry are separate records, joined by “and”; a condition that tells them apart may be missing. Equal values may be shown once. This is part of a sample that, as a whole, favours compounds with a hit. Of some 83,000 tested, about 20% had one in any assay.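 Interpretation: 100, growth as untreated; towards 0, rising growth inhibition; 0, no net growth; 0 to -100, cell death. Compounds scoring below 10 were considered active.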 Activity calls are given as the source filed them.

This assay relates to HL-60(TB) leukemia. Kind of assay: NCI-60 one-dose screen, 48 h (100 = growth as untreated, 0 = no growth, -100 = all killed). The settings on record: 10 µM unless noted.
As to `Cc1ccc(C)c2c1sc1nc3nc4sc5ccccc5n4c(=N)c3c(=O)n12`, the growth is 89% (inactive).
As to `CC(C)N(Cc1ccc(CN(C(=O)CCl)C(C)C)cc1)C(=O)CCl`, the growth was -46% (active).
`Cc1cccc2nnc(-c3ccccc3)n12`: the growth is 99% (inactive).
`CN(C)c1ccc(Nc2cc(-c3cccc(OC(F)(F)F)c3)nc3ccc(N4CCCC4)cc23)cc1`: the growth is -15.6% (active).
In the case of `COc1cc(-c2nnc(-c3nc(-c4cc(OC)c(OC)c(OC)c4)n4ccccc34)o2)ccc1N`, the growth was 64.8% (inactive).
The same measure for `O=C1/C(=C/c2ccc(Cl)cc2)COc2ccc(O)c(O)c21`: -11.7% (active); for `CCN(CC)c1ccc2nc3ccc(=[N+](CC)CC)cc-3oc2c1`: -12.7% (active); for `N#Cc1ncc(-c2cc(F)c(F)c(F)c2)c(NC2CCCCCC2)n1`: 108% (inactive).
As to `c1ccc(C2=NN[C@H](c3cn(-c4ccccc4)nc3-c3ccccc3)C2)cc1`, the growth is 112% (inactive).
The same measure for `COc1ccc(OC)c(C(=O)/C=C/c2cc3c(c(OC)c2OC)OCO3)c1`: 48.6% (inactive); for `COC1C[C@H](O[C@@H]2C[C@H](O[C@@H]3C[C@H](O[C@@H]4C(=O)c5c(cc6cc(O[C@H]7C[C@@H](O[C@H]8C[C@@H](O)[C@H](O)C(C)O8)[C@H](O)C(C)O7)c(C)c(O)c6c5O)C[C@H]4C(OC)C(=O)[C@@H](O)[C@@H](C)O)OC(C)[C@H]3O)OC(C)[C@@H]2O)OC(C)[C@@H]1O` (some centres not stated): -0.253% (active).
For `CC1=Nc2cnc(Nc3ccc(OCCN4CCCCC4)cc3)nc2Nc2ccccc21`, the growth is 65.1% (inactive).
In the case of `Cc1cc(C(C)(C)C)ccc1S`, the growth is 111% (inactive).
`CCOC(=O)c1cc(C(=O)c2ccc(OC)c(OC)c2)n2ccc(-c3ccccn3)cc12`: the growth was 110% (inactive).
For the compound `CC(O)Cn1cnc2c1c(=O)n(C)c(=O)n2C` (configuration not stated), the growth was 97.1% (inactive).
To `COc1ccc(-c2nc3c(c(-c4ccccc4)nn3-c3ccccc3)c(-c3ccc(N4CCN(C)CC4)cc3)c2C#N)cc1` belongs 80.4% (inactive); to `CCOC(=O)c1c(C)[nH]c(C)c1C=O`, 71.4% (inactive).
The same measure for `COc1ccc(N)c2c1C(=O)c1ccccc1C2=O`: 45.8% (inactive).
As to `O=C(OCc1ccccc1)c1ccccc1`, the growth was 132% (inactive) and 98.4% (inactive).
In the case of `c1ccc(-c2nc(N3CCNCC3)c3nc(-c4ccccc4)oc3n2)cc1`, the growth is -49.6% (active).
For the compound `Oc1c(Cl)cc(Cl)cc1C=NCC1CCC(CN=Cc2cc(Cl)cc(Cl)c2O)CC1` (configuration not stated), the growth was 73.9% (inactive).
On to `Cc1ccc(N=C2CSc3nnc(-c4csc5c4CCCC5)n3N2)cc1`, for which the growth is -25.4% (active).
On to `C#Cc1ccccc1NC(=O)c1sc2nc3c(cc2c1N)CCCCC3`, for which the growth was 99.7% (inactive).
The same measure for `COc1ccc(Nc2nnc(SCc3ccccc3F)s2)cc1`: 86% (inactive); for `COc1ccc(-c2ccc(-c3ccc(C(=N)N)c(F)c3)s2)cc1`: -79.4% (active).
On to `COc1ccc2c(c1)C(=O)/C(=C/c1ccc([N+](=O)[O-])o1)O2`, for which the growth was -42.3% (active).
As for `COc1ccc(/C=C/C(=O)Nc2cccnc2Nc2ccc(F)cc2)cc1`, the growth was 84.3% (inactive).
Regarding `CCC1CCC(C)NC1` (configuration not stated), the growth was 99.4% (inactive).
`O=C(N/N=C/c1ccc(F)cc1)c1[nH]c2ccc(I)cc2c1-c1ccccc1`: the growth is 51.2% (inactive).
As to `Fc1ccc2nc(-c3cc(-c4ccc5c(c4)OCO5)n[nH]3)[nH]c2c1`, the growth is 13.9% (inactive).
Take `N#C/C(=C\c1ccc[nH]1)c1cc2ccccc2[nH]1`: the growth was 64.8% (inactive).
Regarding `CC(=O)O[C@H]1C(=O)[C@@]2(C)C([C@H](OC(=O)c3ccccc3)[C@]3(O)C[C@H](OC(=O)[C@H](O)[C@@H](NC(=O)c4ccccc4)c4ccccc4)C(C)=C1C3(C)C)[C@]1(OC(C)=O)CO[C@@H]1C[C@@H]2O` (some centres not stated), the growth is 9.14% (active).
On to `C=C(C)[C@@H]1CC[C@]2(C(N)=O)CC[C@]3(C)[C@H](CC[C@@H]4[C@@]5(C)CCCNC(C)(C)[C@@H]5CC[C@]43C)[C@@H]12`, for which the growth was 61.1% (inactive).
For `N=C(N)c1ccc(-c2ccc(-c3ccc(Cl)cc3)s2)nc1`, the growth is -39.1% (active).
On to `CO/N=C/C=C\C(=O)N/C=C/C[C@H]1/C=C/[C@H](O)/C=C\C=C\c2cccc(O)c2C(=O)O1`, for which the growth was 23.3% (inactive) and -28.4% (active).
For the compound `O=C1OC(c2nc3ccccc3s2)=C/C1=C\c1ccc(O)cc1`, the growth is 98.2% (inactive).
Regarding `Nc1nc2ccc(-c3nc4ccc5[nH]ncc5c4c4c3CCCC4)cc2s1`, the growth is 94.7% (inactive).

Values taken from PubChem BioAssay (NCI).
